# From the supplement of paper PMC4466140
# What was measured:
# Test in all cases: SPOT peptide array binding signal intensity (averaged, normalized) (arbitrary units (background-subtracted, floor 0; scale differs between SH3 domains)); higher = stronger binding of the SH3 domain to the peptide
# AgAbp1 = target: AgAbp1
# Method: (§1)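 GST-tagged SH3 domains from S. cerevisiae (Sc), A. gossypii (Ag), C. albicans (Ca) and S. pombe (Sp) were incubated at 10 ug/ml overnight at 4 C on cellulose SPOT membranes carrying 292 synthetic 15-mer peptides mined from the S. cerevisiae proteome (cysteines replaced by serines). Binding was detected with anti-GST antibody, HRP secondary and chemiluminescence, quantified with Genespotter, and reported as normalized spot intensities averaged over biological replicates.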
# AgBbc1 = target: AgBbc1
# Method: as §1
# AgBem1-D1 = target: AgBem1-D1
# Method: as §1
# AgBzz1-D1 = target: AgBzz1-D1
# Method: as §1
# AgBzz1-D2 = target: AgBzz1-D2
# Method: as §1
# AgCyk3 = target: AgCyk3
# Method: as §1
# AgFus1 = target: AgFus1
# Method: as §1
# AgHof1 = target: AgHof1
# Method: as §1
# AgHse1 = target: AgHse1
# Method: as §1
# AgLsb1 = target: AgLsb1
# Method: as §1
# AgLsb4 = target: AgLsb4
# Method: as §1
# AgMyo5 = target: AgMyo5
# Method: as §1
# AgNbp2 = target: AgNbp2
# Method: as §1
# AgRvs167 = target: AgRvs167
# Method: as §1
# AgSho1 = target: AgSho1
# Method: as §1
# AgSla1-D1-D2 = target: AgSla1-D1-D2
# Method: as §1
# AgSla1-D3 = target: AgSla1-D3
# Method: as §1
# CaAbp1-D1 = target: CaAbp1-D1
# Method: as §1
# CaAbp1-D2 = target: CaAbp1-D2
# Method: as §1
# CaBbc1 = target: CaBbc1
# Method: as §1
# CaBem1-D1 = target: CaBem1-D1
# Method: as §1
# CaBzz1-D1 = target: CaBzz1-D1
# Method: as §1
# CaBzz1-D2 = target: CaBzz1-D2
# Method: as §1
# CaCyk3 = target: CaCyk3
# Method: as §1
# CaFus1 = target: CaFus1
# Method: as §1
# CaHof1 = target: CaHof1
# Method: as §1
# CaHse1 = target: CaHse1
# Method: as §1
# CaLsb1 = target: CaLsb1
# Method: as §1
# CaLsb4 = target: CaLsb4
# Method: as §1
# CaMyo5 = target: CaMyo5
# Method: as §1
# CaNbp2 = target: CaNbp2
# Method: as §1
# CaRvs167 = target: CaRvs167
# Method: as §1
# CaRvs167-3 = target: CaRvs167-3
# Method: as §1
# CaSho1 = target: CaSho1
# Method: as §1
# CaSla1-D1-D2 = target: CaSla1-D1-D2
# Method: as §1
# CaSla1-D3 = target: CaSla1-D3
# Method: as §1
# ScAbp1 = target: ScAbp1
# Method: as §1
# ScBbc1 = target: ScBbc1
# Method: as §1
# ScBem1-D1 = target: ScBem1-D1
# Method: as §1
# ScBzz1-D1 = target: ScBzz1-D1
# Method: as §1
# ScBzz1-D2 = target: ScBzz1-D2
# Method: as §1
# ScCyk3 = target: ScCyk3
# Method: as §1
# ScFus1 = target: ScFus1
# Method: as §1
# ScHof1 = target: ScHof1
# Method: as §1
# ScHse1 = target: ScHse1
# Method: as §1
# ScLsb1 = target: ScLsb1
# Method: as §1
# ScLsb2 = target: ScLsb2
# Method: as §1
# ScLsb3 = target: ScLsb3
# Method: as §1
# ScLsb4 = target: ScLsb4
# Method: as §1
# ScMyo3 = target: ScMyo3
# Method: as §1
# ScMyo5 = target: ScMyo5
# Method: as §1
# ScNbp2 = target: ScNbp2
# Method: as §1
# ScPex13 = target: ScPex13
# Method: as §1
# ScRvs167 = target: ScRvs167
# Method: as §1
# ScSho1 = target: ScSho1
# Method: as §1
# ScSla1-D1-D2 = target: ScSla1-D1-D2
# Method: as §1
# ScSla1-D3 = target: ScSla1-D3
# Method: as §1
# SpAbp1-D1 = target: SpAbp1-D1
# Method: as §1
# SpBbc1 = target: SpBbc1
# Method: as §1
# SpBzz1-D1 = target: SpBzz1-D1
# Method: as §1
# SpBzz1-D2 = target: SpBzz1-D2
# Method: as §1
# SpCyk3 = target: SpCyk3
# Method: as §1
# SpHof1 = target: SpHof1
# Method: as §1
# SpHof1-2 = target: SpHof1-2
# Method: as §1
# SpHof1-3 = target: SpHof1-3
# Method: as §1
# SpHse1 = target: SpHse1
# Method: as §1
# SpLsb1 = target: SpLsb1
# Method: as §1
# SpLsb4 = target: SpLsb4
# Method: as §1
# SpMyo1 = target: SpMyo1
# Method: as §1
# SpNbp2 = target: SpNbp2
# Method: as §1
# SpPex13 = target: SpPex13
# Method: as §1
# SpRvs167 = target: SpRvs167
# Method: as §1
# SpSla1-D1-D2 = target: SpSla1-D1-D2
# Method: as §1
# SpSla1-D3 = target: SpSla1-D3
# Method: as §1
binder,measurement,setting,value
NNNKMRPHLPPLSSG,SPOT peptide array binding signal intensity,AgAbp1,47.5
same,SPOT peptide array binding signal intensity,AgBbc1,1.5
same,SPOT peptide array binding signal intensity,AgBem1-D1,288
same,SPOT peptide array binding signal intensity,AgBzz1-D1,12
same,SPOT peptide array binding signal intensity,AgBzz1-D2,9
same,SPOT peptide array binding signal intensity,AgCyk3,≤ 0
same,SPOT peptide array binding signal intensity,AgFus1,386
same,SPOT peptide array binding signal intensity,AgHof1,291
same,SPOT peptide array binding signal intensity,AgHse1,932
same,SPOT peptide array binding signal intensity,AgLsb1,1.25
same,SPOT peptide array binding signal intensity,AgLsb4,34.5
same,SPOT peptide array binding signal intensity,AgMyo5,≤ 0
same,SPOT peptide array binding signal intensity,AgNbp2,513
same,SPOT peptide array binding signal intensity,AgRvs167,3.5
same,SPOT peptide array binding signal intensity,AgSho1,559
same,SPOT peptide array binding signal intensity,AgSla1-D1-D2,≤ 0
same,SPOT peptide array binding signal intensity,AgSla1-D3,0.5
same,SPOT peptide array binding signal intensity,CaAbp1-D1,613
same,SPOT peptide array binding signal intensity,CaAbp1-D2,330
same,SPOT peptide array binding signal intensity,CaBbc1,55.9
same,SPOT peptide array binding signal intensity,CaBem1-D1,264
same,SPOT peptide array binding signal intensity,CaBzz1-D1,85.8
same,SPOT peptide array binding signal intensity,CaBzz1-D2,49.8
same,SPOT peptide array binding signal intensity,CaCyk3,4
same,SPOT peptide array binding signal intensity,CaFus1,1790
same,SPOT peptide array binding signal intensity,CaHof1,≤ 0
same,SPOT peptide array binding signal intensity,CaHse1,487
same,SPOT peptide array binding signal intensity,CaLsb1,3.75
same,SPOT peptide array binding signal intensity,CaLsb4,728
same,SPOT peptide array binding signal intensity,CaMyo5,36.2
same,SPOT peptide array binding signal intensity,CaNbp2,1410
same,SPOT peptide array binding signal intensity,CaRvs167,53.7
same,SPOT peptide array binding signal intensity,CaRvs167-3,4
same,SPOT peptide array binding signal intensity,CaSho1,1520
same,SPOT peptide array binding signal intensity,CaSla1-D1-D2,396
same,SPOT peptide array binding signal intensity,CaSla1-D3,109
same,SPOT peptide array binding signal intensity,ScAbp1,256
same,SPOT peptide array binding signal intensity,ScBbc1,≤ 0
same,SPOT peptide array binding signal intensity,ScBem1-D1,≤ 0
same,SPOT peptide array binding signal intensity,ScBzz1-D1,≤ 0
same,SPOT peptide array binding signal intensity,ScBzz1-D2,≤ 0
same,SPOT peptide array binding signal intensity,ScCyk3,2.25
same,SPOT peptide array binding signal intensity,ScFus1,424
same,SPOT peptide array binding signal intensity,ScHof1,267
same,SPOT peptide array binding signal intensity,ScHse1,1820
same,SPOT peptide array binding signal intensity,ScLsb1,27.2
same,SPOT peptide array binding signal intensity,ScLsb2,0.5
same,SPOT peptide array binding signal intensity,ScLsb3,357
same,SPOT peptide array binding signal intensity,ScLsb4,163
same,SPOT peptide array binding signal intensity,ScMyo3,10.5
same,SPOT peptide array binding signal intensity,ScMyo5,2
same,SPOT peptide array binding signal intensity,ScNbp2,710
same,SPOT peptide array binding signal intensity,ScPex13,116
same,SPOT peptide array binding signal intensity,ScRvs167,55.6
same,SPOT peptide array binding signal intensity,ScSho1,1410
same,SPOT peptide array binding signal intensity,ScSla1-D1-D2,156
same,SPOT peptide array binding signal intensity,ScSla1-D3,224
same,SPOT peptide array binding signal intensity,SpAbp1-D1,323
same,SPOT peptide array binding signal intensity,SpBbc1,1
same,SPOT peptide array binding signal intensity,SpBzz1-D1,354
same,SPOT peptide array binding signal intensity,SpBzz1-D2,6.38
same,SPOT peptide array binding signal intensity,SpCyk3,1.75
same,SPOT peptide array binding signal intensity,SpHof1,9.5
same,SPOT peptide array binding signal intensity,SpHof1-2,78.8
same,SPOT peptide array binding signal intensity,SpHof1-3,552
same,SPOT peptide array binding signal intensity,SpHse1,1170
same,SPOT peptide array binding signal intensity,SpLsb1,3.38
same,SPOT peptide array binding signal intensity,SpLsb4,904
same,SPOT peptide array binding signal intensity,SpMyo1,28.1
same,SPOT peptide array binding signal intensity,SpNbp2,460
same,SPOT peptide array binding signal intensity,SpPex13,92.5
same,SPOT peptide array binding signal intensity,SpRvs167,119
same,SPOT peptide array binding signal intensity,SpSla1-D1-D2,≤ 0
same,SPOT peptide array binding signal intensity,SpSla1-D3,64.5
RRSKSLPITPKSIFN,SPOT peptide array binding signal intensity,AgAbp1,47
same,SPOT peptide array binding signal intensity,AgBbc1,30.8
same,SPOT peptide array binding signal intensity,AgBem1-D1,374
same,SPOT peptide array binding signal intensity,AgBzz1-D1,59
same,SPOT peptide array binding signal intensity,AgBzz1-D2,25
same,SPOT peptide array binding signal intensity,AgCyk3,6.5
same,SPOT peptide array binding signal intensity,AgFus1,79.5
same,SPOT peptide array binding signal intensity,AgHof1,125
same,SPOT peptide array binding signal intensity,AgHse1,306
same,SPOT peptide array binding signal intensity,AgLsb1,1.5
same,SPOT peptide array binding signal intensity,AgLsb4,78.5
same,SPOT peptide array binding signal intensity,AgMyo5,0.5
same,SPOT peptide array binding signal intensity,AgNbp2,27
same,SPOT peptide array binding signal intensity,AgRvs167,0.667
same,SPOT peptide array binding signal intensity,AgSho1,2230
same,SPOT peptide array binding signal intensity,AgSla1-D1-D2,350
same,SPOT peptide array binding signal intensity,AgSla1-D3,≤ 0
same,SPOT peptide array binding signal intensity,CaAbp1-D1,144
same,SPOT peptide array binding signal intensity,CaAbp1-D2,310
same,SPOT peptide array binding signal intensity,CaBbc1,103
same,SPOT peptide array binding signal intensity,CaBem1-D1,55
same,SPOT peptide array binding signal intensity,CaBzz1-D1,146
same,SPOT peptide array binding signal intensity,CaBzz1-D2,61
same,SPOT peptide array binding signal intensity,CaCyk3,13.5
same,SPOT peptide array binding signal intensity,CaFus1,368
same,SPOT peptide array binding signal intensity,CaHof1,1
same,SPOT peptide array binding signal intensity,CaHse1,1
same,SPOT peptide array binding signal intensity,CaLsb1,1
same,SPOT peptide array binding signal intensity,CaLsb4,57
same,SPOT peptide array binding signal intensity,CaMyo5,3
LSKRLPLRFPEHTSS,SPOT peptide array binding signal intensity,SpBzz1-D2,≤ 0
same,SPOT peptide array binding signal intensity,SpCyk3,≤ 0
same,SPOT peptide array binding signal intensity,SpHof1,86
same,SPOT peptide array binding signal intensity,SpHof1-2,36.2
same,SPOT peptide array binding signal intensity,SpHof1-3,538
same,SPOT peptide array binding signal intensity,SpHse1,403
same,SPOT peptide array binding signal intensity,SpLsb1,4.75
same,SPOT peptide array binding signal intensity,SpLsb4,1200
same,SPOT peptide array binding signal intensity,SpMyo1,3.75
same,SPOT peptide array binding signal intensity,SpNbp2,32
same,SPOT peptide array binding signal intensity,SpPex13,2
same,SPOT peptide array binding signal intensity,SpRvs167,143
same,SPOT peptide array binding signal intensity,SpSla1-D1-D2,≤ 0
same,SPOT peptide array binding signal intensity,SpSla1-D3,≤ 0
